Assay [1] can be described thus: A CellTox Green Cytotoxicity Assay to monitor cytotoxicity in HepG2 cells - 8 hour (AID 1224890). Also: nearly all actives have a fitted effect of over 45% in size. The method in brief: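 HepG2, 600 cells/well premixed w/ CellTox Green; 5 h settle, 37 C/5% CO2; pintool cpd add (DMSO); 37 C, 40 h; fluorescence read at 0, 8, 16, 24, 32, 40 h.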
A short description of assay [2]: qHTS assay to identify small molecule antagonists of the estrogen receptor alpha (ER-alpha) signaling pathway using the BG1 cell line in the presence of 0.1 nM 17-beta-estradiol - cell viability counter screen (AID 1259241). Also: nearly all actives have a fitted effect of over 40% in size. The method in brief: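 Viability in VM7Luc4E2 cells after 22 hr compound exposure under 0.1 nM 17beta-estradiol stimulation, by CellTiter-Fluor.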
For orientation: In qHTS, concentration-response curves come from the screen itself.

A short description of assay [3]: qHTS assay to identify small molecule antagonists of the androgen receptor (AR) signaling pathway using the MDA cell line in the presence of 0.5 nM R1881 - cell viability counter screen (AID 1259242). Also: nearly all actives have a fitted effect of over 45% in size. Summed up: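 Live-cell protease fluorescence, CellTiter-Fluor, 30 min at 37C. Cells: MDA-kb2, 3,000/well, preincubated 5 hr. Compounds plus 0.5 nM R1881 final, 16 hr, 37C, 0% CO2.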

Assay [4] is described as follows: qHTS assay to identify small molecule phospholipidosis (PLD) inducers (AID 1259344; active = well fitted curve in the direction sought with a large enough effect; an effect the other way counts as inactive or inconclusive). Summed up: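 Phospholipid accumulation was scored by imaging: fixed, Hoechst-counterstained HepG2 cells stained with LipidTOX Red after 24 h compound exposure at 37 C. Read-outs were pit count and pit intensity per well or per cell, with amiodarone and DMSO controls.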
Assay [5] can be described thus: qHTS assay to identify small molecule HDAC inhibitors (AID 1259364). Also: potency is read from the fitted curve at half-maximal effect.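 Also: wild-type HCT-116 cells with endogenous class I/II HDAC activity; nearly all actives have a fitted effect of over 45% in size.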 As to activity change, negative = inhibition: top concentration of the series differs between compounds. The method in brief: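 HCT-116 (wild type), 1,500 cells/well, overnight; compound 2 hr 37C 5% CO2; HDAC-Glo I/II reagent 30 min RT; luminescence readout.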
A short description of assay [6]: qHTS assay to identify small molecule HDAC inhibitors - cell viability counter screen (AID 1259365). Also: series mostly up to about 92 µM; nearly all actives have a fitted effect of over 50% in size. Summed up: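 Cytotoxicity was gauged in wild-type HCT-116 cells after a brief 2hr treatment with DMSO-dissolved compounds at 37C and 5% CO2, using CellTiter-Glo luminescence developed for 30min at room temperature.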
Assay [7] can be described thus: qHTS assay to identify small molecule antagonists of the sonic hedgehog signaling (Shh) pathway - cell viability counter screen (AID 1259367). Also: nearly all actives have a fitted effect of over 55% in size. Summed up:
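Viability was read by CellTiter-Fluor fluorescence in the same wells, reagent added 23 hr into compound treatment and incubated 1 hr at 37C. The 3T3 Gli1-Luc reporter cells (2,000/well) received conditioned medium after compound and ran 24 hr.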

Assay [8] addresses Estrogen receptor (Homo sapiens) (UniProt P03372). The experiment in a line: qHTS assay to identify small molecule antagonists of the estrogen receptor alpha (ER-alpha) signaling pathway using the BG1 cell line in the presence of 0.1 nM 17-beta-estradiol (AID 1259244). Also: nearly all actives have a fitted effect of over 50% in size. Summed up:
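Luminescence after ONE-Glo (30 min, room temperature) measured ERE-luciferase activity in VM7Luc4E2 cells treated 22 h with compound and 0.1 nM final 17beta-estradiol as stimulator.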

A short description of assay [9]: qHTS assay to identify small molecule agonists of the sonic hedgehog signaling (Shh) pathway - cell viability counter screen (AID 1259366). Also: nearly all actives have a fitted effect of over 50% in size. The method in brief:
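Stable Gli1-Luc NIH/3T3 clone, 2,000 cells/well. Compound exposure 24hr at 37C. Read-out: CellTiter-Fluor fluorescence.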

Assay [10] addresses Androgen receptor (Homo sapiens) (UniProt P10275). Kind of assay: qHTS assay to identify small molecule antagonists of the androgen receptor (AR) signaling pathway using the MDA cell line in the presence of 0.5 nM R1881 (AID 1259243). Also: nearly all actives have a fitted effect of over 50% in size. Summed up: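 MDA-kb2, MMTV-luc (AR/GR elements); 3,000 cells/well; cpd + 0.5 nM R1881 final; 16 hr 37C, 0% CO2; ONE-Glo 30 min RT; luminescence.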

SMILES strings stand for the structures. Values without a mark were called inactive. Inconclusive results are not listed. The source made the active and inactive calls. Unless noted, calls follow the shape of the dose curve; as a rule, active = well fitted curve in the direction sought with a large enough effect in the repeat runs; inconclusive = weak or mixed curves; inactive = no such curve, though single readings can be large; an effect the other way counts as inactive or inconclusive.
% is scaled to controls: 0 for no effect and ±100 for the full control effect.

Androgen receptor (Homo sapiens), sequence (P10275 whole entry, looked up): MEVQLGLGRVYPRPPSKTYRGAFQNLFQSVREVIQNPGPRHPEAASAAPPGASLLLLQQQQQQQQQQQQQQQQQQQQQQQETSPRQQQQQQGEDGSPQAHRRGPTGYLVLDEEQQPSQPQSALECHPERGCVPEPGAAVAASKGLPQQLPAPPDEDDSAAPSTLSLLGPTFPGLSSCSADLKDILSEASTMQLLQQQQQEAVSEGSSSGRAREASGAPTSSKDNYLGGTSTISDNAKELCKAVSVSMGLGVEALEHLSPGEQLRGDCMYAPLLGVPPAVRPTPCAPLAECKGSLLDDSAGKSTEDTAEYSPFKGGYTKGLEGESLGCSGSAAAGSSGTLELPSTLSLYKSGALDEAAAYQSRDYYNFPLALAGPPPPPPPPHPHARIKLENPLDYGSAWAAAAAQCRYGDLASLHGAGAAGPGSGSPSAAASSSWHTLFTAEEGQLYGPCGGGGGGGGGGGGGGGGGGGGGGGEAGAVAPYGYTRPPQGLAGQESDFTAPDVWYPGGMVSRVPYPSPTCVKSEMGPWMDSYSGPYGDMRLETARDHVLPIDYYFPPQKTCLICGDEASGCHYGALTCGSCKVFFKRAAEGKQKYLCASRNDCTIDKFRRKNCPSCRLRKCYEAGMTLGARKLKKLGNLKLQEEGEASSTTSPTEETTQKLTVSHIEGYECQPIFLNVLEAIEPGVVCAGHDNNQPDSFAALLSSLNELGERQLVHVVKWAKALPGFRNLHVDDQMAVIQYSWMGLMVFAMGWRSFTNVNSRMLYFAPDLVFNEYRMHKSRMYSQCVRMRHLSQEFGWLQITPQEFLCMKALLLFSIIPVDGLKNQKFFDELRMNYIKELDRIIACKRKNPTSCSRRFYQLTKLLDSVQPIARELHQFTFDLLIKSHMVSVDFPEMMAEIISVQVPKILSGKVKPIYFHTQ
Estrogen receptor (Homo sapiens), sequence (P03372 whole entry, looked up): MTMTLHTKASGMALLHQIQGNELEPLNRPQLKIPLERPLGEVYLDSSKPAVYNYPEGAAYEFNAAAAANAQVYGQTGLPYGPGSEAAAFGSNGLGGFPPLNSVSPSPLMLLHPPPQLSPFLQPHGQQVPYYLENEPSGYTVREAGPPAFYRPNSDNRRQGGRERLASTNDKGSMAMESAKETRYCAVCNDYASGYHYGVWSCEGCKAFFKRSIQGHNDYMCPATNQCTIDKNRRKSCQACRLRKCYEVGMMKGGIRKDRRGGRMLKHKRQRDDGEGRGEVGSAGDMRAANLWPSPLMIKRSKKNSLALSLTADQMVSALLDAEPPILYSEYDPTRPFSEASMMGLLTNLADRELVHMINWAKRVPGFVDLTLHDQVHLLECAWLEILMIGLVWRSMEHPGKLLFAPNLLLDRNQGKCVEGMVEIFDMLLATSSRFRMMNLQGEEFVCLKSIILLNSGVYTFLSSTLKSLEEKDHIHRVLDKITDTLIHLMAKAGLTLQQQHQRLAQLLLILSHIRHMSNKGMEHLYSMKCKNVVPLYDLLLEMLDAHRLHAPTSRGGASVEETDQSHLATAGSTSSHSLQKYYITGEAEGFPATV

Take `O=S(=O)(c1cccc2cnccc12)N1CCCNCC1`: the Potency result in [1], in [4] and in [5] was “inactive” each time. For the same compound, the result in assay [2], in [3], in assay [6] and in assay [7] was inactive.
Consider `C=C(C)C(=O)OCCCCCCCCCCCCCCCCCC`, for which, in assay [1], the cytotoxicity increase was 0.0012% [at 15.8 µM]. Also, the activity change, negative = cytotoxicity in [2] was 10.5% [at 19 µM]; in assay [6] it was 3.83% [at 19 µM]. For the same compound, the figures for the viability change, negative = cytotoxic in [3] and in assay [7] were 1.71% [at 19 µM] and -2.33% [at 19 µM], respectively. Besides, the activity change, negative = inhibition in [8] is 9.23% [at 19 µM]; in assay [5], 1.5% [at 19 µM].
For the compound `C[C@H]1O[C@@H](n2cc(F)c(=O)[nH]c2=O)[C@H](O)[C@@H]1O`, the Potency result in [1], in assay [4], in assay [5] and in [9] was “inactive” each time. Besides, the result in [2], in assay [3], in assay [6] and in [7] was inactive.
For `CC(O)CN(CCCN(C)C)CCCN(C)C` (configuration not stated), the Potency entry in assay [1], in [5] and in assay [9] was “inactive” in each case. The result in [2], in assay [3], in assay [6] and in [7] was inactive.
In the case of `Cn1ccc2cc3c(cc21)CCN3C(=O)Nc1cccnc1`, the cytotoxicity increase in assay [1] is -6.36% [at 15.8 µM]. For the same compound, the activity change, negative = cytotoxicity in assay [2] was -4.26% [at 19 µM]; in assay [6], -0.0806% [at 19 µM]. For the same compound, in assay [8], the activity change, negative = inhibition is 76.4% [at 19 µM]. Moreover, in assay [4], the Potency entry was “inactive”. Further, the Potency in [5] was 11.6 µM (active). Moreover, the viability change, negative = cytotoxic was 4.12% [at 19 µM] in assay [9] and 4.69% [at 19 µM] in assay [7].
With `NS(=O)(=O)c1cc2c(cc1C(F)(F)F)NC(Cc1ccccc1)NS2(=O)=O` (configuration not stated), the Potency result in assay [1], in assay [10], in [4], in assay [5] and in assay [9] was “inactive” in each case. Further, the outcome in assay [2], in [6] and in assay [7] was inactive.
Consider `CCCCCCOC(=O)c1ccccc1O`, for which the Potency entry in assay [1], in assay [10] and in assay [5] was “inactive” throughout. The outcome in assay [2], in assay [8] and in assay [6] was inactive.
With `C#CC(O)CCCCC` (configuration not stated), the Potency entry in [1], in assay [5] and in [9] was “inactive” throughout. In addition, the outcome in [2], in assay [3], in assay [6] and in [7] was inactive.
As for `N#CCN(CC#N)CCN(CC#N)CC#N`, the Potency result in assay [1], in assay [5] and in assay [9] was “inactive” each time. Also, the outcome in assay [2], in assay [3], in assay [6] and in assay [7] was inactive.
Take `[O-][N+](=Nc1ccccc1)c1ccccc1`: the Potency result in assay [1], in assay [4] and in assay [9] was “inactive” throughout. Moreover, the result in [2], in assay [8] and in [6] was inactive. For the same compound, the Potency in assay [5] was 9.69 µM (active).
In the case of `C1=C\CC/C=C\CC/C=C\CC/1`, the Potency result in assay [1], in [5] and in [9] was “inactive” throughout. Further, the result in assay [2], in assay [3], in assay [6] and in assay [7] was inactive.
As for `C1C2OC2C2C1C1CC2C2OC12` (configuration not stated), the Potency result in [1], in assay [5] and in assay [9] was “inactive” in each case. Besides, the outcome in [2], in assay [3], in assay [6] and in [7] was inactive.
Consider `CC(C)N1C(=O)c2ccccc2C1=O`, for which the Potency result in assay [1], in assay [5] and in [9] was “inactive” in each case. The result in assay [2], in assay [3], in assay [6] and in [7] was inactive.
As to `Cn1cnc2c(=O)[nH]c(N)nc21`, the Potency result in assay [1], in [5] and in [9] was “inactive” each time. Besides, the outcome in assay [2], in assay [3], in assay [6] and in assay [7] was inactive.
As to `COc1cccc(OC)c1`, the Potency result in assay [1], in [5] and in assay [9] was “inactive” throughout. Moreover, the outcome in assay [2], in assay [3], in assay [6] and in assay [7] was inactive.
As to `CCCCCCCCN(C)CCCCCCCC`, the Potency result in assay [1], in assay [10], in assay [5] and in assay [9] was “inactive” throughout. Moreover, the outcome in [2], in assay [8] and in assay [6] was inactive.
For `O=C(O)c1ccccc1-c1ccc(C(F)(F)F)cc1`, the Potency entry in assay [1], in assay [4], in assay [5] and in assay [9] was “inactive” in each case. The outcome in [2], in [8], in assay [6] and in assay [7] was inactive.
As to `OCC(O)[C@@H](O)[C@H](O)[C@H](O)CO[C@H]1O[C@H](CO)[C@@H](O)[C@H](O)[C@H]1O` (some centres not stated), the Potency result in [1], in assay [5] and in [9] was “inactive” in each case. In addition, the result in assay [2], in assay [3], in assay [6] and in assay [7] was inactive.
Regarding `OC1OC[C@@H](O)[C@H](O)[C@H]1O` (some centres not stated), the Potency result in assay [1] and in assay [5] was “inactive” throughout. The outcome in assay [2], in assay [3], in assay [6] and in assay [7] was inactive.
Regarding `FC(F)(F)C(F)(F)C(F)(F)C(F)(F)C(F)(F)C(F)(F)C(F)(F)C(F)(F)C(F)(F)C(F)(F)F`, the cytotoxicity increase in [1] is -4.05% [at 6.97 µM]. The activity change, negative = cytotoxicity is -0.635% [at 8.39 µM] in assay [2] and 4.94% [at 8.39 µM] in [6]. Further, the viability change, negative = cytotoxic in [3] is -3% [at 8.39 µM]; in [9], 2.95% [at 8.39 µM]; in assay [7], 4.53% [at 8.39 µM]. The activity change, negative = inhibition in assay [5] is -3.49% [at 8.39 µM].
Regarding `N#CCc1ccccc1[N+](=O)[O-]`, the Potency entry in [1], in [5] and in [9] was “inactive” each time. In addition, the result in assay [2], in assay [3], in assay [6] and in assay [7] was inactive.
Turning to `CCCC=O`, the Potency entry in assay [1], in assay [5] and in assay [9] was “inactive” in each case. The result in assay [2], in assay [3], in [6] and in assay [7] was inactive.
For `COC(C(=O)O)c1ccccc1` (configuration not stated), the Potency result in [1], in assay [5] and in assay [9] was “inactive” throughout. For the same compound, the result in assay [2], in assay [3], in assay [6] and in assay [7] was inactive.
Turning to `Cc1c(F)cc2c(=O)c(C(=O)O)cn3c2c1CCC3C` (configuration not stated), the Potency result in assay [1], in assay [10], in assay [5] and in [9] was “inactive” throughout. The result in assay [2], in assay [8] and in assay [6] was inactive.
With `CCCCC=O`, the Potency entry in assay [1], in assay [5] and in assay [9] was “inactive” in each case. For the same compound, the outcome in assay [2], in assay [3], in assay [6] and in assay [7] was inactive.
